Reference: the supplement of paper PMC11417369
± gives the standard deviation of the averaged measurements. Over roughly 25,000 sequences, “ln(normalized median fluorescence intensity)” has its median near 8.9; the highest 2% begin near 10. This excerpt belongs to a sample that is enriched for the highest values.

test system: PfAP2-LT AP2 domain (GST-tagged); experiment: gcPBM binding intensity (ln(normalized median fluorescence intensity)); higher = stronger DNA binding
Summary of the method: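 DNA-binding domains from P. falciparum, fused to GST and produced in E. coli, were put on an Agilent 4 × 180k double-stranded probe array for 1 h in 1× PBS holding 1% milk, 0.2 mg/ml BSA, 0.5% salmon testes DNA and 0.03% Triton X-100. Probes were primer-extended, 36 bp long and drawn from intergenic genomic regions, with negative controls included. After Alexa488 anti-GST antibody detection and a 488 nm scan, binding intensity was set as the highest Masliner-normalised natural-log median intensity across replicate spots of either probe orientation.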

| Sequence | gcPBM binding intensity (ln) |
| --- | --- |
| TATATTTATATATGTTGTACTCTCCAATAATATTCC [XGTACX_site4438] | 8.76 ± 0.52 |
| GAAATATTGAAACACACACACAAACATATATATATA [CACACA_site1911] | 10.1 ± 0.26 |
| AATATAAATAAAAACACACACACACGGATATTTATA [CACACA_site7134] | 10 ± 0.25 |
| AAAATAAGCGTGAAACGTACATATTACATTATTATA [XGTACX_site8914] | 8.78 ± 0.56 |
| AAAAAAAAAAAACACACACACACATAAATATATATA [CACACA_site149] | 10.1 ± 0.18 |
| ACTCTCTTATATTAAACACACATATATATATGTATA [CACACA_site2703] | 8.99 ± 0.42 |
| TAATTATGCGGACACACACACACACCCAACTAAAAA [CACACA_site5427] | 9.9 ± 0.26 |
| TTTATTATCTTATTCACACACATATATAAATATGTA [CACACA_site7369] | 9.06 ± 0.42 |
| TACACGCTAAAATACACACACACACCCACATATATA [CACACA_site4153] | 10.2 ± 0.11 |
| ATATATATATATATATAATATATAATATATATATAT [CACACA_negctrl_site96] | 9.01 ± 0.11 |
| AAAACAAAAGAATTCACACATATATATATATATATA [CACACA_site4777] | 10.1 ± 0.16 |
| CAAAACATTTTATCTACACACATATATAAATAAATA [CACACA_site3220] | 8.88 ± 0.38 |
| GTATAATATGAACACACACACACACCCAAAAAAAAA [CACACA_site5152] | 10.3 ± 0.45 |
| AAAAAAAAAAGACACACACACACACGGACACATACA [CACACA_site7363] | 10.3 ± 0.13 |
| TATTAATTTATATCAACACACAAAATCAATATACTT [CACACA_site1757] | 8.7 ± 0.42 |
| CGCACACGCAGACACACACACACATATAAATAAATA [CACACA_site7101] | 9.74 ± 0.37 |
| ATTGTTTTGTAATATGAAAAAATTGTGTAATGTGTC [CACACA_negctrl_site1510] | 8.72 ± 0.4 |
| ATAACATATTTCTTTTGTACTCAAAATAAAATTAAT [XGTACX_site2479] | 8.37 ± 0.4 |
| TTTGAGATAAAAGACTGTACTTAGAATGTATAAAAA [XGTACX_site203] | 8.48 ± 0.6 |
| AAAAAAAAGAAAAACACACACATATATATATATAAT [CACACA_site4707] | 9.53 ± 0.42 |
| ATATTCTGATTTTAGATGCACTTCGTTAACAAAATA [GTGCAC_site9958] | 8.49 ± 0.35 |
| TATATATATGGACACACACACACATATATATATATA [CACACA_site6121] | 10.3 ± 0.23 |

| Sequence | gcPBM binding intensity (ln) |
| --- | --- |
| AAAAAAAACATACATACACACACATAAATATATATA [CACACA_site8864] | 9.72 ± 0.23 |
| CGCGCACCCAGACACACACACACACCCATATATATA [CACACA_site2203] | 9.96 ± 0.25 |
| TATGTAACCTGTTTTACACACCCCCACCCCCCTCTT [CACACA_site319] | 10.09 ± 0.05 |
| ATGAAAAAAAATAAAAAATATATATATATATATATA [CACACA_negctrl_site236] | 9.4 ± 0.4 |
| ATACGAAGTACGTACACACACTTATATGTTACTAAA [CACACA_site7812] | 9.26 ± 0.33 |
| GATATGATTAACTTATGTTATTCTTGATGATTACGT [CACACA_negctrl_site354] | 8.86 ± 0.38 |
| AGAAAAAAATAATGTACACACACATATATGTTTATA [CACACA_site7946] | 9.14 ± 0.36 |
| GGTACATACAAACACACACACAAAAAAAAAAAAATA [CACACA_site1577] | 9.65 ± 0.4 |
| TGTAAGTTGATATAATGTACATGTTTGATTTTTTTT [XGTACX_site7687] | 8.71 ± 0.47 |
| TATATGTAAATGGACACACACATATATATATATATA [CACACA_site3659] | 10 ± 0.13 |
| TATGATACATAATATACATGCATACACAACATTCAG [TGCATGCA_site487] | 8.94 ± 0.37 |
| CCTAAATAAATGGACACACACATATATATATATATA [CACACA_site1439] | 9.85 ± 0.29 |
| AGATAGATACATACACGTACATATATATATACACAT [XGTACX_site4755] | 9.18 ± 0.35 |
| AAAACACGCGGACACACACACACACGCCCACATATA [CACACA_site7105] | 10.1 ± 0.33 |
| TTAAAAAATCACAACACACACACACGCAAAAAAAAA [CACACA_site6793] | 10.1 ± 0.21 |
| TAATATACATAATAATGTACATATTTTCATATATAC [XGTACX_site6913] | 8.74 ± 0.35 |
| ACATATAATAAAAAATGTACACACATAAGAAAATTT [XGTACX_site6153] | 9.16 ± 0.38 |
| TTTTTTTTAGTATGAACACACATATAGATTATAAAA [CACACA_site7391] | 8.35 ± 0.41 |
| ACCTACATAACATACACACGCATATATATAATTTTA [CACACA_site2847] | 9.22 ± 0.33 |
| ATATATAATATATATGCATGTGACATTAATAATATA [TGCATGCA_site880] | 8.81 ± 0.4 |
| AAAAAAAAAAAACACACACACACATTCAATATAAAA [CACACA_site40] | 9.76 ± 0.28 |
| AATGAAGACTTTTTTACACACTTCATATATTATATA [CACACA_site2034] | 8.9 ± 0.39 |
